From PubChem BioAssay (NCI)
Where “and” joins values, the source holds several entries; their conditions need not be identical. Equal entries are not always repeated. Compounds without any hit were thinned out: in the full panel of roughly 83,000, 20% have a hit.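 96-well plates, one dose, 48 hours. Percent growth reported; active if below 10.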 Unmarked numbers belong to inactive results. Calls of active or inactive are those of the source.

Test system: HL-60(TB) leukemia
Assay: NCI-60 one-dose screen, 48 h (100 = growth as untreated, 0 = no growth, -100 = all killed)
Conditions: 10 µM unless noted

Row | Compound | growth
1 | Nc1ccc(Nc2ncnc3sc4c(c23)CCN(Cc2ccccc2)C4)cc1 | 102%
2 | O=C(CCCCCCN1CC(=O)N2[C@@H](c3ccccc3)c3[nH]c4ccccc4c3C[C@H]2C1=O)NO | 28.5%
3 | O=C1c2ccccc2C23C(=C(c4cncnc4)c4ccccc42)CCCN13 (centres undefined) | 112%
4 | CCOC(=O)c1c(NC(=O)c2cccc(C(F)(F)F)c2)sc2cc(O)ccc12 | 46.9%
5 | N#Cc1ccc(C(=O)CSc2nc(Nc3ccc(S(N)(=O)=O)cc3)c3ccccc3n2)cc1 | 105%
6 | O=[N+]([O-])c1cc(/C=N/Nc2nc(N/N=C/c3ccc(Cl)c([N+](=O)[O-])c3)nc(N3CCCCC3)n2)ccc1Cl | 41.9%
7 | CCN1CCN(c2cc(C(=O)Nc3nc4ccc(Oc5ccnc(C(=O)NC)c5)cc4s3)cc(C(F)(F)F)c2)CC1 | 18.7%
8 | O=C(CCCCCCN1CC(=O)N2[C@@H](c3ccccc3Br)c3[nH]c4ccccc4c3C[C@H]2C1=O)NO | 5.1% (active)
9 | CC1(C)CC[C@]23CC[C@]4(C)[C@H](CC[C@@H]5[C@@]6(C)CCCN(CO)C(C)(C)[C@@H]6CC[C@]54C)[C@H]2[C@H]1OC3 | 36.6%
10 | CCCCCCCCCC(=O)NC(C)(C)C(=O)N1CCC[C@H]1C(=O)N[C@@H](CC(C)C)C(=O)N[C@@](C)(CC)C(=O)N[C@@H](CCC(N)=O)C(=O)N[C@H](CCC(N)=O)C(=O)NC(C)(C)C(=O)NC(C)(C)C(=O)N[C@@H](CCC(N)=O)C(=O)N[C@H](CC(C)C)C(=O)N[C@H](CO)CC(C)C | -76.7% (active) and -39.4% (active)
11 | CN1C(=O)N(C)C2Nn3c(s/c(=C\c4ccccn4)c3=O)=NC21 (centres undefined) | 110%
12 | NS(=O)(=O)c1cccc(Nc2nc(SCC(=O)c3ccc(Br)cc3)nc3ccccc23)c1 | 79.1%
13 | Cc1cc(NS(=O)(=O)c2ccc(NC(=O)CSc3nc4ccccc4c(=O)n3-c3ccccc3)cc2)no1 | 110%
14 | Cc1ccc2c(n1)C(=O)C(Cl)=C(Nc1ccc(C#N)cc1)C2=O | 17.4%
15 | CC(C)(C)Nc1nc2c(OCCc3ccccc3)cccn2c1-c1ccccc1Cl | -31.6% (active)
16 | NNC(=O)c1sc2nc(-c3cnccn3)cc(-c3cccs3)c2c1N | 105%
17 | O=S(=O)(NCCCNc1nccc(-c2[nH]c(-c3ccccc3)nc2-c2ccc(Cl)c(O)c2)n1)c1ccc(Br)cc1 | 13.1%

Row | Compound | growth
18 | O=C(CN1CCN(c2cc(=O)[nH]c3ccc(F)cc23)CC1)Nc1ccc(Cl)cc1 | 87.6%
19 | CNCc1cccc2c1OCCCCCCC(C)(O)CC(C)(C)S(=O)(=O)c1ccc(cc1)-c1cnc(N)c(n1)C(=O)N2 (centres undefined) | -44.1% (active)
20 | CC1(C)NCCC[C@]2(C)[C@H]3C/C(=N\O)C4[C@@H]5C[C@@](C)(CO)CC[C@]5(C)CC[C@@]4(C)[C@]3(C)CC[C@@H]12 (some centres undefined) | 68.9%
21 | Cc1nc(-c2ccccc2O)ccc1C(=O)N=Nc1c(O)[nH]c2ccc(Br)cc12 | 114%
22 | O=C(Nc1ccc(Cl)cc1)Nc1nc2ccc([N+](=O)[O-])cc2s1 | -51% (active)
23 | C=C1CCc2nc(SCC(=O)O)ccc2N1 | 96%
24 | O=C1[C@H]2Cc3c([nH]c4ccccc34)[C@H](c3ccc(Cl)cc3)N2C(=O)CN1C1CCN(CC2CCCCC2)CC1 | 47.2%
25 | O=C(COc1ccc(C2SCC(=O)N2c2ccccc2)cc1)c1ccccc1 (centres undefined) | 96.2%
26 | N#Cc1nc(-c2ccccc2)oc1N1CCC(CO)C1 (centres undefined) | 107%
27 | C/C(CC1(O)C(=O)Nc2ccccc21)=N\O (centres undefined) | 97%
28 | CC(C)(C)c1ccc(C(=O)Nc2nc3ccc(O)cc3s2)cc1 | 24.8%
29 | COc1ccc(Cn2cc(C#N)c(N)c2C(C)=O)cc1 | 103%
30 | CSc1ccc(/C(=N/N=C(N)N)c2ccc(Cl)cc2)cc1 | -45.1% (active)
31 | COc1ccc(Oc2ccc(C3CC(c4cc(OC)c(OC)c(OC)c4)=NN3C(C)=O)cc2)cc1 (centres undefined) | -14.9% (active)
32 | Fc1ccc(-c2nc(C(Cl)Cl)nc3cc(-c4ccccc4)nn23)cc1 | -8.76% (active)
33 | O=[N+]([O-])c1ccc(O)c2ncccc12 | -5.62% (active)
34 | COc1ccc(/C=C(/C)c2ccc3ccc(OC)cc3[o+]2)c(O)c1 | 44%
